# Assay results taken from PubChem BioAssay.
# Results filed as inconclusive are left out. Active and inactive are the calls of the source.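 Rule for the calls, unless noted: active = normalized viability below 100% at a tested concentration; inactive = the rest.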
# Key:
# [1] = viability loss in pontine glioma line – cell-based, SU-DIPG-XVII, MIPE5.0, CellTiter-Glo, qHTS, dose response (AID 1347060; cut-off not given, nearly all actives have AC50 up to about 26 µM;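 for AC50: cells exposed to compound for 48 hours before viability readout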); conditions: CellTiter-Glo ATP luminescence
# [2] = viability loss in pontine glioma line – cell-based, SU-DIPG-XIII, MIPE5.0, CellTiter-Glo, qHTS, dose response (AID 1347064; cut-off not given, nearly all actives have AC50 up to about 23 µM;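 for AC50: cells exposed to compound for 48 hours before the viability read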); conditions: CellTiter-Glo ATP luminescence
# [3] = viability loss in pontine glioma line – cell-based, SU-DIPG-XXV, MIPE5.0, CellTiter-Glo, qHTS, dose response (AID 1347065; cut-off not given, nearly all actives have AC50 up to about 26 µM;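 note: cells exposed to compound for 48 hours before ATP readout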); conditions: CellTiter-Glo ATP luminescence
# [4] = JHH-DIPG-1 glioma cell viability, MIPE5.0 library, CellTiter-Glo luminescence, qHTS (AID 1347067; cut-off not given, nearly all actives have AC50 up to about 26 µM;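 note: cells exposed to compound for 48 hours before readout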); conditions: JHH-DIPG-1 glioma viability, CellTiter-Glo ATP luminescence
# [5] = growth inhibition of DIPG cells – cell-based, MIPE4.0 library, CellTiter-Glo luminescence, qHTS (AID 1347066; cut-off not given, nearly all actives have AC50 up to about 30 µM;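 note: cells exposed to compound for 48 hours before readout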); conditions: SU-DIPG-VI viability, CellTiter-Glo ATP luminescence
# [6] = growth inhibition of DIPG cells – cell-based, MIPE5.0 library, qHTS (AID 1347068; cut-off not given, nearly all actives have IC50 up to about 30 µM); conditions: SU-DIPG-XXV viability
# [7] = viability loss with induced miR-34 in A549 – imaging, A549 dox-inducible miR-34, nuclei and caspase counts, primary screen (AID 1347080;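 active = compounds whose cell count with miR-34 switched on is under 0.7 times the count with it off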); conditions: A549 miR-34 inducible, Hoechst nuclei count, 48 h
# [8] = MELAS cybrid and Rieske KO viability enhancers – cell-based, MELAS cybrids, Rieske KO mouse fibroblasts, CellTiter-Glo, primary screen (AID 1508586;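 active = mean z-score across replicates of 1.96 or higher in either the MELAS or the Rieske mutant cell line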;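 note: z relative to plate mean and SD of compound and empty wells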); conditions: low glucose
# [9] = drug combination growth inhibition, ovarian cancer – cell-based, oncology-focused library, rucaparib conditional, profiling panel (AID 1508598); conditions: patient-derived ovarian cancer cells, CellTiter-Glo viability, 144 h, stronger effect = lower value
# [10] = compounds altering HSF1 focus formation in cells – imaging, Selleck Cancer Library (AID 1347162; in the data active = plate-normalised HSF1 focus index below about 0.46); conditions: human cells, HSF1 nuclear foci imaging, at 10 µM; SSMD: measured here: HSF1 foci SSMD mean; cell count: measured here: cell number; plate-normalised HSF1 focus index: stronger effect = lower value
# [11] = stronger effect = lower value, cell number ratio, induced over uninduced
# [12] = measured here: relative caspase fold change +Dox/-Dox
# [13] = measured here: total cells with miR-34 induction, stronger effect = lower value
# [14] = measured here: total cells without miR-34 induction
# [15] = MELAS cybrid survival, CellTiter-Glo 48 h, stronger effect = higher value
# [16] = Rieske KO mouse fibroblast survival, CellTiter-Glo 72 h
# [17] = at 0.000305 µM, OCI-C5x cells, with rucaparib 10 µM, 100% = cells with rucaparib alone
# [18] = at 0.000305 µM, OCI-C5x cells, without rucaparib
# [19] = at 0.000305 µM, OCI-P5x cells, with rucaparib 20 µM, 100% = cells with rucaparib alone
# [20] = at 0.000305 µM, OCI-P5x cells, without rucaparib
# [21] = at 0.00122 µM, OCI-C5x cells, with rucaparib 10 µM, 100% = cells with rucaparib alone
# [22] = at 0.00122 µM, OCI-C5x cells, without rucaparib
# [23] = at 0.00122 µM, OCI-P5x cells, with rucaparib 20 µM, 100% = cells with rucaparib alone
# [24] = at 0.00122 µM, OCI-P5x cells, without rucaparib
# [25] = at 0.00488 µM, OCI-C5x cells, with rucaparib 10 µM, 100% = cells with rucaparib alone
# [26] = at 0.00488 µM, OCI-C5x cells, without rucaparib
# [27] = at 0.00488 µM, OCI-P5x cells, with rucaparib 20 µM, 100% = cells with rucaparib alone
# [28] = at 0.00488 µM, OCI-P5x cells, without rucaparib
# [29] = at 0.0195 µM, OCI-C5x cells, with rucaparib 10 µM, 100% = cells with rucaparib alone
# [30] = at 0.0195 µM, OCI-C5x cells, without rucaparib
# [31] = at 0.0195 µM, OCI-P5x cells, with rucaparib 20 µM, 100% = cells with rucaparib alone
# [32] = at 0.0195 µM, OCI-P5x cells, without rucaparib
# [33] = at 0.0781 µM, OCI-C5x cells, with rucaparib 10 µM, 100% = cells with rucaparib alone
# [34] = at 0.0781 µM, OCI-C5x cells, without rucaparib
# [35] = at 0.0781 µM, OCI-P5x cells, with rucaparib 20 µM, 100% = cells with rucaparib alone
# [36] = at 0.0781 µM, OCI-P5x cells, without rucaparib
# [37] = at 0.313 µM, OCI-C5x cells, with rucaparib 10 µM, 100% = cells with rucaparib alone
# [38] = at 0.313 µM, OCI-C5x cells, without rucaparib
# [39] = at 0.313 µM, OCI-P5x cells, with rucaparib 20 µM, 100% = cells with rucaparib alone
# [40] = at 0.313 µM, OCI-P5x cells, without rucaparib
# [41] = at 1.25 µM, OCI-C5x cells, with rucaparib 10 µM, 100% = cells with rucaparib alone
# [42] = at 1.25 µM, OCI-C5x cells, without rucaparib
# [43] = at 1.25 µM, OCI-P5x cells, with rucaparib 20 µM, 100% = cells with rucaparib alone
# [44] = at 1.25 µM, OCI-P5x cells, without rucaparib
# [45] = at 5 µM, OCI-C5x cells, with rucaparib 10 µM, 100% = cells with rucaparib alone
# [46] = at 5 µM, OCI-C5x cells, without rucaparib
# [47] = at 5 µM, OCI-P5x cells, with rucaparib 20 µM, 100% = cells with rucaparib alone
# [48] = at 5 µM, OCI-P5x cells, without rucaparib
smiles,measurement,setting,value
CCN(CC)CCNC(=O)c1c(C)[nH]c(/C=C2/C(=O)Nc3ccc(-c4csc(-c5ccccc5)n4)cc32)c1C,AC50,[1],3.32 µM (active)
same,AC50,[2],2.95 µM (active)
same,AC50,[3],4.68 µM (active)
same,AC50,[4],2.95 µM (active)
COc1cccc2c1c(O)c(C(=O)N(C)c1ccc(C(F)(F)F)cc1)c(=O)n2C,outcome,[1],inactive
same,outcome,[2],inactive
same,outcome,[3],inactive
same,outcome,[4],inactive
CN1C/C=C/CCOc2cccc(c2)-c2ccnc(n2)Nc2cccc(c2)C1,AC50,[1],0.0833 µM (active)
same,AC50,[2],0.132 µM (active)
same,AC50,[3],0.0934 µM (active)
same,AC50,[4],0.166 µM (active)
COCCOc1nc(-c2ccc(Cl)c(Cl)c2)n(-c2ccc(NC(=O)CCl)cc2)n1,AC50,[1],1.32 µM (active)
same,AC50,[2],2.63 µM (active)
same,AC50,[3],2.95 µM (active)
same,outcome,[5],inactive
same,AC50,[4],2.63 µM (active)
same,outcome,[6],inactive
same,fold change,[7]; [11],1.14 (inactive)
same,fold change,[7]; [12],0.519
same,cell count,[7]; [13],3760
same,cell count,[7]; [14],3290
same,z-score,[8]; [15],-0.782 (inactive)
same,z-score,[8]; [16],-7.88
same,viability,[9]; [17],125% (inactive)
same,viability,[9]; [18],115% (inactive)
same,viability,[9]; [19],104% (inactive)
same,viability,[9]; [20],105% (inactive)
same,viability,[9]; [21],131% (inactive)
same,viability,[9]; [22],104% (inactive)
same,viability,[9]; [23],93.4% (active)
same,viability,[9]; [24],103% (inactive)
same,viability,[9]; [25],131% (inactive)
same,viability,[9]; [26],113% (inactive)
same,viability,[9]; [27],105% (inactive)
same,viability,[9]; [28],99.8% (active)
same,viability,[9]; [29],114% (inactive)
same,viability,[9]; [30],106% (inactive)
same,viability,[9]; [31],103% (inactive)
same,viability,[9]; [32],100% (inactive)
same,viability,[9]; [33],125% (inactive)
same,viability,[9]; [34],111% (inactive)
same,viability,[9]; [35],95.6% (active)
same,viability,[9]; [36],97.3% (active)
same,viability,[9]; [37],124% (inactive)
same,viability,[9]; [38],112% (inactive)
same,viability,[9]; [39],96.8% (active)
same,viability,[9]; [40],90.6% (active)
same,viability,[9]; [41],97.1% (active)
same,viability,[9]; [42],112% (inactive)
same,viability,[9]; [43],86.3% (active)
same,viability,[9]; [44],86.9% (active)
same,viability,[9]; [45],2.67% (active)
same,viability,[9]; [46],92.5% (active)
same,viability,[9]; [47],1.14% (active)
same,viability,[9]; [48],6.27% (active)
CC(C)n1ncnc1-c1cn2c(n1)-c1ccc(O[C@@H](C)C(N)=O)cc1OCC2,AC50,[1],1.32 µM (active)
same,AC50,[2],1.05 µM (active)
same,AC50,[3],0.59 µM (active)
NC(=O)C1CCCc2c1[nH]c1ccc(Cl)cc21 (stereo not given),outcome,[1],inactive
same,outcome,[2],inactive
same,outcome,[3],inactive
same,outcome,[5],inactive
same,outcome,[4],inactive
same,outcome,[6],inactive
same,fold change,[7]; [11],1.01 (inactive)
same,fold change,[7]; [12],0.695
same,cell count,[7]; [13],7360
same,cell count,[7]; [14],7260
same,SSMD,[10],1.46
same,cell count,[10],6830
same,plate-normalised HSF1 focus index,[10],1.08 (inactive)
same,z-score,[8]; [15],-0.456 (inactive)
same,z-score,[8]; [16],-0.725
same,viability,[9]; [17],114% (inactive)
same,viability,[9]; [18],113% (inactive)
same,viability,[9]; [19],92.1% (active)
same,viability,[9]; [20],96.9% (active)
same,viability,[9]; [21],118% (inactive)
same,viability,[9]; [22],119% (inactive)
same,viability,[9]; [23],109% (inactive)
same,viability,[9]; [24],101% (inactive)
same,viability,[9]; [25],117% (inactive)
same,viability,[9]; [26],114% (inactive)
same,viability,[9]; [27],105% (inactive)
same,viability,[9]; [28],111% (inactive)
same,viability,[9]; [29],106% (inactive)
same,viability,[9]; [30],115% (inactive)
same,viability,[9]; [31],109% (inactive)
same,viability,[9]; [32],116% (inactive)
same,viability,[9]; [33],113% (inactive)
same,viability,[9]; [34],112% (inactive)
same,viability,[9]; [35],105% (inactive)
same,viability,[9]; [36],117% (inactive)
same,viability,[9]; [37],112% (inactive)
same,viability,[9]; [38],124% (inactive)
same,viability,[9]; [39],105% (inactive)
same,viability,[9]; [40],120% (inactive)
same,viability,[9]; [41],109% (inactive)
same,viability,[9]; [42],118% (inactive)
same,viability,[9]; [43],107% (inactive)
same,viability,[9]; [44],120% (inactive)
same,viability,[9]; [45],100% (active)
same,viability,[9]; [46],124% (inactive)
same,viability,[9]; [47],95% (active)
same,viability,[9]; [48],114% (inactive)
O=C(NOCCO)c1cc(CN2OCCCC2=O)c(F)c(F)c1Nc1ccc(I)cc1F,AC50,[1],0.332 µM (active)
same,AC50,[2],0.148 µM (active)
same,AC50,[3],0.417 µM (active)
same,AC50,[4],0.148 µM (active)
CC1=C(c2ccc(O)cc2)[C@H](c2ccc(OCCN3CCCCC3)cc2)Oc2cc(O)ccc21,AC50,[1],20.9 µM (active)
same,AC50,[2],18.6 µM (active)
same,AC50,[3],16.6 µM (active)
same,outcome,[4],inactive
NC(=O)c1cccc2c(NC(CN3CCC3)c3ccc(Cl)c(C(F)(F)F)c3)ncnc12 (stereo not given),AC50,[1],11.8 µM (active)
same,AC50,[2],3.72 µM (active)
same,AC50,[3],2.95 µM (active)
same,AC50,[4],11.8 µM (active)
CC1(C)OCCn2c1nc1c(N3CCOCC3)nc(-c3cnc(N)nc3)nc12,AC50,[1],3.72 µM (active)
same,AC50,[2],1.86 µM (active)
same,AC50,[3],1.48 µM (active)
same,AC50,[4],1.32 µM (active)
Cc1nc([C@](C)(O)CO)sc1-c1cnc(N)c(O[C@H](C)c2cc(F)ccc2-n2nccn2)c1,AC50,[1],8.33 µM (active)
same,AC50,[2],1.48 µM (active)
same,AC50,[3],2.63 µM (active)
